Data published in PubChem BioAssay AID1566 (Sanford-Burnham Center for Chemical Genomics, 2009).
Where “and” joins values, the source holds several entries; their conditions need not be identical. Equal values may be shown once. Among all 290,000 compounds or so, about 1,800 (0.62%) were called active. No stated cut-off is given here; in the data, active means inhibition above about 50%; inactive means the rest. This excerpt belongs to a sample that is enriched for actives.

Assay: NOD2 signaling inhibitors, cell-based, luminescence, uHTS, HEK293 (AID 1566)
Settings: HEK293 NOD2/NF-kB luciferase reporter, at 4 µM, hits give high values

inhibition, active:
CCOC(=O)c1c(-c2ccc(C)cc2)csc1NC(=O)CCSc1nnc2ccccn12 53.9%
CC(C)(C)c1ccc(-n2ncc3c2CCCC3NC(=O)CCN2CCCC2=O)cc1 (stereo unspecified) 57.1%
CCOC(=O)C(=CNc1ccc(NC2=NCC(C)S2)cc1)C(=O)OCC (stereo unspecified) 55.5%
CN=c1scc(-c2cccs2)n1/N=C/c1ccccc1O 88.7%
COc1cccc(C(=O)NNC(=O)C(=O)Nc2ccc(C)c(Cl)c2)c1 78.2%
Cc1oc(-c2ccc3c(c2)OCCO3)cc1C(=O)O 79%
CC(=O)c1ccc(S(=O)(=O)N(C)C(C)CCc2ccco2)cc1 (stereo unspecified) 54.3%
CCOc1cccc(/C=N/NC(=O)c2cc(C3CC3)[nH]n2)c1O 63.2%

inhibition, inactive:
Cn1nccc1C(=O)NC1CCCc2c1cnn2-c1cc(F)cc(F)c1 (stereo unspecified) 30.4%
CCOC(=O)c1sc2nc(C)nc(NCc3ccccc3)c2c1C 22%
Cc1ccc(C)c(Sc2ccc(NC(=O)CCl)cc2)c1 -19.5%
N#CC12CCCCC1CC1CCCCC1(C#N)N2N (stereo unspecified) 1.8%
Cc1ccc(C)c(N2CCN(CC(=O)Nc3ccc([N+](=O)[O-])cc3C(=O)Nc3ccccc3F)CC2)c1 -26.6%
Cc1nnn(C23C[C@@H]4C[C@@H](CC(C(=O)N5CCN(c6ccccc6)CC5)(C4)C2)C3)n1 -0.7%
CCN(CC(=O)Nc1c(F)cccc1F)C(=O)CCc1c[nH]c2ccccc12 -24.9%
CC(=O)Nc1ccc(NC(=O)c2sc(-c3ccccc3)nc2C)cc1 19.3%
Cc1nc(N2CCN(c3ccccn3)CC2)c2c(C)c(C(=O)N3CCN(c4cccc(Cl)c4)CC3)sc2n1 38.7%
Cc1ccc(C(=O)OCc2cc3ccccc3[nH]c2=O)cc1 3.6%
O=C(CCS(=O)(=O)c1ccc2c(c1)NC(=O)CS2)NCc1cccs1 0.9%
CC(=O)c1c(O)ccc2c(-c3ccccc3)cc(=O)oc12 13%
O=C(O)c1ccc(-n2cc(-c3cc4ccccc4oc3=O)[nH]c2=S)cc1 27.5%
COc1ccc(-c2csc(/C(C#N)=C\c3ccc(O)c([N+](=O)[O-])c3)n2)cc1OC -7.4%
Cc1ccc2[nH]c3c(N4CCN(Cc5ccc6c(c5)OCO6)CC4)ncnc3c2c1 49.8%
CCN(CC)CCn1c(=S)[nH]c2ccc(Br)cc2c1=O 7.1%
COc1ccc(CNC(=O)c2ccc3ccccc3n2)cc1 0.9%
O=C(N/N=C/c1ccc([N+](=O)[O-])o1)C1CC1 23.5%
Cc1ccc(OCC(=O)c2cc(C)n(C)c2C)c([N+](=O)[O-])n1 32.9%
CCOc1ccccc1-n1c(SCC(=O)N2CCOCC2)nc2ccccc2c1=O 24.9%
COc1ccc(S(=O)(=O)N(Cc2cc3cc(C)ccc3[nH]c2=O)CC2CCCO2)cc1 (stereo unspecified) 16.6%
CCC/C(=N\NC(=O)CNC(=O)/C=C/c1ccco1)c1ccccc1 6.6%
CCCc1sc(N/N=C/c2ccccn2)nc1-c1ccc(Br)cc1 -44.6%
O=C(O)c1cccc(NC(=O)c2cccc(S(=O)(=O)N3CCc4ccccc43)c2)c1 -26.3%
Cc1ccc(CCNC(=O)C23C[C@H]4C[C@@H](C2)CC(n2nnc(C)n2)(C4)C3)cc1 8.2%
COCCn1c(Cc2cccn2C)nnc1SCC(=O)NCc1ccc2c(c1)OCO2 5.3%
c1ccc(-c2noc(-c3ccc4ccccc4c3)n2)nc1 45%
COCc1cc(C)nc(SCC(=O)Nc2ccccc2N2CCOCC2)c1C#N 40%
Cn1c(=O)c2c(nc(Oc3ccccc3)n2C)n(C)c1=O 4.8% and 12.7%
COc1ccc(Cl)c(OC)c1C(=O)NC(=O)Nc1nc(C)nc(C)n1 3.1%
COc1cc(NC(=O)C2CCCCC2)c2ncccc2c1 7.2%
COc1ccc(S(=O)(=O)N/N=C\c2ccc3c(c2)OCO3)cc1 29.5%
Cc1c(Br)c([N+](=O)[O-])nn1CC(=O)Nc1ccc2nc3n(c(=O)c2c1)CCCC3 17.3%
COc1ccc(/C=N/n2cnc3c([nH]c4ccc(F)cc43)c2=O)cc1CN1CCCC1 12.1%
COc1cc(C(=O)Nc2scc(-c3ccc(C)cc3)c2C(=O)O)cc(OC)c1OC 42.9%
O=C(NCCN1CCOCC1)c1ccc(Cl)c(Cl)c1 -11.3%
Cc1nc2sc(-c3ccccc3)cc2c(=O)n1N -41.2%
Cc1cccc(NS(=O)(=O)c2ccc(C(=O)NCCCN3CCOCC3)cc2)c1C 14.9%
COc1ccccc1-n1c(SCC(=O)N2CCOCC2)nc2ccccc2c1=O 2.8%
COc1cc(OC)cc(C(=O)N[C@H](C(=O)NCc2ccco2)C(C)C)c1 4.8%
O=C(C1=C(O)C(=O)N(c2nccs2)C1c1ccccc1)c1cc2ccccc2o1 (stereo unspecified) -20.5%
COc1cccc(/C=N/NC(=O)C[n+]2ccccc2)c1O 1%
NC(=O)c1cccnc1Nc1ccccc1F -1.6%
COc1ccc(N2CCN(CC(=O)NCc3ccccc3)CC2)cc1 -7.3%
COC(=O)c1sc(N2C(=O)C(O)=C(C(=O)c3ccc(C)o3)C2c2ccco2)nc1C (stereo unspecified) 39.6%
Nc1nonc1C(=O)N/N=C/c1ccc(Br)o1 4.7%
CCn1c(SCC(=O)Nc2nc(-c3ccc(C)cc3)cs2)nnc1-c1ccccc1 29%
CC(C)(C)CC(=O)Nc1ccccc1N1CCN(c2ccccc2)CC1 -19.6%
CCn1c(=O)c(C(=O)Nc2cnccn2)c(O)c2ccccc21 18.7%
CC(Oc1ccccc1)C(=O)NC1=NCCS1 (stereo unspecified) -34.9%
Cc1ccc(C(=O)NNC(=O)CCN2C(=O)C3CCCCC3C2=O)cc1 (stereo unspecified) 11.6%
COc1cccc(/C=N/NC(=O)c2nnn(-c3nonc3N)c2C(C)C)c1 26.6%
Cc1ccc(S(=O)(=O)N2CCN3CCCC3C2)cc1 (stereo unspecified) 17.2%
